High-throughput results as filed in PubChem BioAssay.
Compounds with a hit are over-represented: about 8.1% of the library has one in this group of screens.
KB-3-1 tox: KB-3-1 parental cell cytotoxicity | KB-3-1 viability, CellTiter-Glo ATP luminescence, 72 h | Potency, µM (top dose mostly 46.1 µM), usual class: cytotoxic | actives 1.4% (n = 400,000) | AID 1347075; also: nearly all actives have a fitted effect of over 60% in size
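Cells are dispensed, compounds pinned in, plates held at 37 °C for 72 h, then CellTiter-Glo is added and luminescence read after 10 minutes. Cell line: parental KB-3-1 in phenol-red-free DMEM, 10% FBS.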
MCF10A rereplic: induces DNA re-replication in MCF 10a normal breast cells | MCF 10A DNA re-replication, Hoechst nuclear intensity, 48 h | actives 2.9% (n = 350,000) | Potency, µM (doses to about 46.1 µM), hits mostly activators; also: nearly all actives have a fitted effect of over 50% in size
ELG1 repair inh: blocks ELG1-dependent DNA repair in HEK293T cells; HEK293T ELG1-luciferase reporter, luminescence, 16 h; DNA damage induced by 5-fluorouridine; Potency, µM (series often up to 46.1 µM), hits mostly inhibitors; actives 2.3% (n = 330,000); AID 504467; also: nearly all actives have a fitted effect of over 55% in size
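Quantitative HTS, concentration-response format. 2,000 cells/well co-treated with 5-fluorouridine and compound, 16 hr in 5% CO2 at 37 °C; ONE-Glo luminescence read after 30 min.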
SW480 rerep: DNA re-replication induction in SW480 cells. SW480 DNA re-replication, Hoechst DNA content imaging, 48 h. Potency, µM (highest dose often 46.1 µM), hits mostly activators. actives 1.8% (n = 340,000). AID 624297; also: nearly all actives have a fitted effect of over 55% in size
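Treated cells incubate 48 hr (37 C, 5% CO2), are stained 40 min with Hoechst, and nuclear fluorescence is enumerated; a rise in nuclei with high DNA signal marks re-replication.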
KB-V1 cytotox: kills drug-selected multidrug resistant KB-V1 cells. Potency, µM (top dose mostly 46.1 µM), actives largely listed as cytotoxic. actives 3.4% (n = 400,000). AID 1347076. KB-V1 MDR cells viability, CellTiter-Glo, 72 h; also: nearly all actives have a fitted effect of over 60% in size
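Luminescent ATP read-out (CellTiter-Glo, 10 min) measures survival of drug-selected KB-V1 MDR cells after 72 h, 37 degrees C compound exposure. Medium: phenol-red-free DMEM, 10% FBS. Values from fitted concentration-response curves.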
Each line names hits and unclear results; the compound was inactive in the other large screens; ! = a repeat was not active. Calls follow the shape of the dose curve; as a rule, active = well fitted curve in the direction sought with a large enough effect; inconclusive = small, poorly fitted or top-dose-only effect, or another doubt; inactive = no such curve, though single readings can be large; an effect the other way counts as inactive or inconclusive.

COCCCNC(=O)COc1ccc(Br)cc1Cl	ELG1 repair inh inconclusive, KB-V1 cytotox 21µM
CS(=O)(=O)c1ccc(C(=O)OCC(=O)Nc2ccc(OC(F)(F)F)cc2)cc1[N+](=O)[O-]	KB-3-1 tox inconclusive (no result: MCF10A rereplic, ELG1 repair inh, SW480 rerep)
C[C@]12CC[C@@H]3c4ccc(OC(=O)c5ccccc5)cc4CC[C@H]3[C@@H]1CC[C@@H]2O	KB-3-1 tox inconclusive, MCF10A rereplic 30µM!, KB-V1 cytotox 21µM
CCOc1ccc(-c2c(C)nn3c(C)c(C(=O)NCc4ccc(Cl)cc4)cnc23)cc1OCC	none (no result: MCF10A rereplic, ELG1 repair inh, SW480 rerep)
Cc1ccc(NC(=O)C2CCC(CNS(=O)(=O)c3ccc4c(c3)CCCC(=O)N4)CC2)cc1F (stereo not given)	KB-3-1 tox inconclusive (no result: MCF10A rereplic, ELG1 repair inh, SW480 rerep)
CC(=O)c1sc2nc(-c3ccc(C)cc3)c3c(c2c1N)CCCC3	MCF10A rereplic 2.3µM, SW480 rerep 2.9µM, KB-V1 cytotox 18µM
Cc1ccc(C2(CCNS(=O)(=O)c3ccc(C)cc3)CCOC(C(C)C)C2)cc1 (stereo not given)	KB-3-1 tox inconclusive, MCF10A rereplic inconclusive, ELG1 repair inh inconclusive, KB-V1 cytotox 3.66µM
CCOc1ccc(S(=O)(=O)NC(C)C(=O)NCc2ccc3c(c2)OCO3)cc1 (stereo not given)	none
O=C(Cn1nc(-c2ccccc2)ccc1=O)NCCN1CCN(c2cccc(Cl)c2)CC1	ELG1 repair inh inconclusive, KB-V1 cytotox 5.8µM
NS(=O)(=O)c1ccc(CCNC(=O)C2COc3ccccc3C2)cc1 (stereo not given)	KB-V1 cytotox inconclusive (no result: MCF10A rereplic, ELG1 repair inh, SW480 rerep)
Cc1cccc(-c2noc(CNC(=O)c3ccoc3C)n2)c1	MCF10A rereplic 21µM
O=C(CSCc1ccc(Cl)cc1)Nc1ccc(S(=O)(=O)N2CCCCCC2)cc1	KB-V1 cytotox inconclusive
Cc1cccc(C2=NN(c3ccccc3)[C@H](CO)[C@H]2c2ccc(F)cc2)c1	MCF10A rereplic inconclusive, SW480 rerep 5.17µM
CN1CCN(C(=O)c2ccc(Cl)c(S(=O)(=O)N3CCCCC3)c2)CC1	KB-V1 cytotox 14.6µM
CCc1ccccc1N(C)C(=O)CCc1nc(-c2ccc(C)cc2)no1	ELG1 repair inh inconclusive, KB-V1 cytotox 18µM
CC(=O)N1CCN(CC(=O)Nc2cc([N+](=O)[O-])ccc2Cl)CC1	none
CCc1cc2ccccc2nc1SCC(=O)Nc1cc(C)on1	MCF10A rereplic inconclusive
CC(=O)Oc1ccc(N2C(=O)C3C(C2=O)C(C(=O)c2ccc(Cl)cc2)N2CCCC32)cc1 (stereo not given)	KB-3-1 tox 18µM, MCF10A rereplic 18µM, ELG1 repair inh inconclusive, SW480 rerep 4.6µM, KB-V1 cytotox inconclusive
CC(C)(C)c1cc(CN2CCCC(O)C2)c(O)c(C(C)(C)C)c1 (stereo not given)	KB-3-1 tox inconclusive, KB-V1 cytotox 16.4µM
CCOc1ccc(N2CCCn3c2nc2c3c(=O)n(CCc3ccccc3)c(=O)n2C)cc1	none (no result: KB-3-1 tox, MCF10A rereplic, SW480 rerep, KB-V1 cytotox)
COCCNC(=O)C1(C)CCCN(Cc2cc3ccccc3o2)C1 (stereo not given)	KB-V1 cytotox inconclusive (no result: MCF10A rereplic, ELG1 repair inh, SW480 rerep)
CC(C)N1CCc2c(sc(NC(=O)c3ccc(S(=O)(=O)N4CCOCC4)cc3)c2C#N)C1	none
CCNC(=S)NNC(=O)c1cccs1	none
O=C(Nc1ccc(S(=O)(=O)Nc2nccs2)cc1)c1cccc(N2C(=O)c3ccccc3C2=O)c1	none
Cc1cc(NC(=O)c2ccc3c(c2)N(Cc2cccc(Cl)c2)C(=O)c2ccccc2S3(=O)=O)ccc1Br	none (no result: MCF10A rereplic, ELG1 repair inh, SW480 rerep)
CCc1ccc2[nH]c3nc(SCC(=O)NNC(=O)c4ccc(C(C)(C)C)cc4)nnc3c2c1	KB-3-1 tox inconclusive, MCF10A rereplic 2.31µM, SW480 rerep 5.8µM
O=C(CCCc1ccccc1)Nc1nncs1	KB-V1 cytotox 9.2µM
O=C(Nc1ccc(C(F)(F)F)cc1[N+](=O)[O-])O[C@H]1[C@H](Cc2ccccc2)NS(=O)(=O)[C@H]2C[C@@H]3C=C[C@]12O3	KB-3-1 tox inconclusive, ELG1 repair inh inconclusive, KB-V1 cytotox inconclusive
CCN(CC)c1nc(SCCOC(=O)Nc2ccccc2)nc(N(CC)CC)n1	MCF10A rereplic 9.2µM, KB-V1 cytotox 21µM
CCOC(=O)N1CCN(C(=O)/C(=C/c2cccc3ccccc23)NC(=O)c2ccc(OC)c(OC)c2)CC1	ELG1 repair inh inconclusive, KB-V1 cytotox 4.6µM
OCCCNc1nc(-c2ccc(Cl)cc2)nc2ccccc12	SW480 rerep inconclusive
